# Screens deposited in PubChem BioAssay by National Center for Advancing Translational Sciences (NCATS).
# Giardia killer: Giardia lamblia killing. actives 0.15% (n = 340,000). Giardia lamblia trophozoite viability. activity change, % at 7.66 µM, hits read low. AID 540267; in the data active = activity change below about -80%; inconclusive = between about -30% and that limit;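 also: parasites exposed to compound for two days anaerobically before the ATP read; % is scaled to controls: 0 for no effect and ±100 for the full control effect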
#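 Giardia trophozoites, 100 cells per well, were exposed to compounds for 48 hrs at 37 deg C under anaerobic conditions; viability was then read as ATP content by bioluminescence after 15-30 min at room temperature.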
# uPA generation: inhibitors of cell surface uPA generation; actives 0.31% (n = 330,000); cell surface uPA generation assay, qHTS; AID 540303; Potency, µM (series often up to 38.3 µM), inactives show top-dose activity change, negative = inhibition, most hits filed as inhibitors; active = well fitted inhibition curve with a large enough effect; inconclusive = small, poorly fitted or top-dose-only effect; inactive = no such curve, though single readings can be large or run the other way; tested in mouse RAW 264.7 cells; also: potency is read from the fitted curve at half-maximal effect; % is scaled to controls: 0 for no effect and ±100 for the full control effect; nearly all actives have a fitted effect of over 55% in size
# ATXN2 expr inh: reduces ATXN2 reporter expression in HEK-293 cells. HEK-293 ATXN2-luciferase reporter, luminescence, 24 h. Potency, µM (series often up to 57 µM), for inactives: at the top dose activity change, negative = inhibition, hits mostly inhibitors. actives 0.72% (n = 360,000); also: potency is read from the fitted curve at half-maximal effect; % is scaled to controls: 0 for no effect and ±100 for the full control effect; nearly all actives have a fitted effect of over 55% in size
#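 qHTS (up to 57 uM final) was run with 24 h compound exposure of reporter cells at 37 °C. Each well was multiplexed: SteadyGlo luminescence measured ATXN2-luciferase expression after a fluorogenic Gly-Phe-AFC viability readout (25 uM final).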
# TGFb SMAD3 inh: inhibitors of TGF-b signaling; Potency, µM (top dose mostly 46.1 µM), inactives show top-dose activity, negative = inhibition, hits mostly inhibitors; HepG2 CAGA-GFP TGF-b/SMAD3 reporter, GFP fluorescence, 18 h; TGF-beta stimulated, 500 pg/mL final; AID 588855; actives 1.2% (n = 410,000); also: potency is read from the fitted curve at half-maximal effect; % is scaled to controls: 0 for no effect and ±100 for the full control effect; nearly all actives have a fitted effect of over 65% in size
#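 HEPG2 CAGA-GFP cells (1000/well, DMEM with 1% FBS) were pre-incubated 2 h at 37 degrees C, given compound by pin tool, then stimulated with TGF-beta at 500 pg/mL final for 18 h before per-cell GFP fluorescence imaging.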
# HepG2 tox: HepG2 cytotoxicity, counter-screen for TGF-b inhibitors; HepG2 CAGA-GFP viability, ATP luminescence, 18 h; Potency, µM (series often up to 46.1 µM), for inactives: at the top dose activity change, negative = cytotoxicity, actives largely listed as cytotoxic; actives 0.76% (n = 410,000); AID 588856; also: potency is read from the fitted curve at half-maximal effect
#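 CellTiter-Glo luminescence gave cytotoxicity after 18 hours at 37 degrees C. The cells were HepG2 CAGA-GFP in 1% FBS DMEM, stimulated with 500 pg/mL TGF-beta after compound addition. %Activity was normalised to no-cell wells (complete cell-killing) and DMSO (no toxicity), and curves were fitted and classified.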
# S2 tox: cell viability loss in ATXN counter-screen | S2 cells (HEK-293 line with an ATXN2-luciferase reporter) viability, CellTiter-Fluor protease fluorescence, 24 h | Potency, µM (titrated, usually from 56.7 µM), hits mostly cytotoxic | actives 0.49% (n = 400,000) | AID 651635; also: potency is read from the fitted curve at half-maximal effect; nearly all actives have a fitted effect of over 40% in size
# Active calls of the source: *; i = inactive; ? = inconclusive; . = not tested or not shown; ! = a repeat was not active. Shown are actives, neighbours in structure and some others; about 2.6% of the full set was active somewhere. Unless noted, calls follow the shape of the dose curve; as a rule, active = well fitted curve in the direction sought with a large enough effect; inconclusive = small, poorly fitted or top-dose-only effect, or another doubt; inactive = no such curve, though single readings can be large; an effect the other way counts as inactive or inconclusive.
SMILES,Giardia killer,uPA generation,ATXN2 expr inh,TGFb SMAD3 inh,HepG2 tox,S2 tox
C(=C\c1ccnc2ccccc12)/c1ccc(N2CCN(c3ccc(/C=C/c4ccnc5ccccc45)cc3)CC2)cc1,.,.,.,-4%,-40%,.
N=c1n(CCN2CCCC2)c2ccccc2n1CC(O)c1ccco1 (stereo not given),-13,2%,-12%,-2%,-3%,?
O=C(NCCCN1CCCCC1)c1[nH]c2ccccc2c1Sc1ccc(Cl)cc1,.,.,?,?,13µM*,.
Cc1ccc(S(=O)(=O)c2nc(-c3cccs3)oc2SC(C)c2ccccc2)cc1 (stereo not given),.,.,6%,20%,1%,i
COc1ccc2c(c1)C/C(=C\c1ccc(N(C)C)cc1)C2=O,.,.,.,183%,-25%,.
CC(C)c1cccc(-c2csc(C(C)(O)c3ccc(F)c(F)c3)n2)c1 (stereo not given),.,.,0%,?,20µM*,i
COc1ccc(-c2ccc(C(=O)NCC3Cc4cccc(-c5nc(C)cnc5C)c4O3)o2)cc1 (stereo not given),.,.,.,.,.,i
C/C(=N/NC(=O)C(O)(c1ccccc1)c1ccccc1)c1ccc([N+](=O)[O-])o1,-90*,.,-33%,?,-63%,i
COc1ccccc1N1C(=O)c2ccccc2NC1c1ccncc1 (stereo not given),5,-1%,-18%,11%,3%,?
CC(C)c1ccc(-n2c(-c3ccccc3)c[n+]3c2CCc2ccccc2-3)cc1,0,?,?,?,-22%,?
C[C@@]12C=CC(=O)C=C1CC[C@H]1[C@H]3CC[C@](O)(C(=O)CO)[C@]3(C)CC(=O)[C@@H]12,.,.,.,.,.,i
CSc1ccc(CNC(=O)c2cc3c(=O)n(Cc4ccco4)ccc3nc2C)cc1,.,.,.,11µM*,-43%,.
CCOCc1nc(N)nc(N)c1-c1cccc(Cl)c1,.,.,.,0%,11µM*,i
O=C(c1ccc2[nH]ccc2c1)N1CCOc2ccc(CN3CCN(c4ccccn4)CC3)cc2C1,.,.,.,.,.,i
Oc1ccc(-c2ccc(-c3cc(Nc4cccc(CNC5CC5)c4)n[nH]3)cc2)c(O)c1,.,.,2.4µM*,.,.,.
CC(C)NS(=O)(=O)c1cc(C(F)(F)F)ccc1/C=C/C(=O)O,.,.,.,-15%,3%,.
COc1ccc(-n2nc3c(N4CCC(C(=O)NCc5cccc(F)c5)CC4)nnc(C)c3c2C)cc1,.,.,?,10µM*,16µM*,?
O=c1c2cccc3c2c(nn1CN1CCOCC1)-c1ccccc1-3,4,-9%,-16%,-17%,-9%,i
COc1ccc(C(=O)Nc2ncc(C)s2)cc1S(=O)(=O)N1CCOCC1,-7,4%,7%,-1%,-2%,i
Brc1cccc[n+]1CCCC[n+]1ccccc1Br,.,.,.,8%,-16%,.
O=C(Nc1ccc(-c2nc3ncccc3o2)cc1)c1ccc([N+](=O)[O-])o1,-94*,-12%,-26%,?,-22%,i
CNC[C@@H]1OCc2ccccc2-c2c(n(C)c3ccccc23)C(=O)N([C@H](C)CO)C[C@H]1C,.,.,?,?,-66%,32µM*
Cc1ccc(CSc2nc3ccncc3[nH]2)cc1,-90*,-99%,?,-16%,-90%,?
CC1CCN(S(=O)(=O)c2ccc3c(c2)oc(=O)n3CC(=O)O)CC1,.,.,.,-3%,12%,.
COc1cccc(/C=N/NC(=O)c2ccc(-c3ccccc3)cc2)c1O,3,-13%,3.2µM*,?,-33%,?
SMILES,Giardia killer,uPA generation,ATXN2 expr inh,TGFb SMAD3 inh,HepG2 tox,S2 tox
COc1ccccc1Cc1nc2ccccc2nc1SCC(=O)N1CCN(c2ccccc2)CC1,.,.,.,25%,7%,.
CCOc1ccc(S(=O)(=O)NCC(c2cccs2)S(=O)(=O)c2ccc(C)cc2)cc1 (stereo not given),.,.,.,5µM*,-36%,.
CC(=O)NN1C(=O)c2ccc3c4c(ccc(c24)C1=O)C(=O)N(NC(C)=O)C3=O,1,-26%,.,7.9µM*,10µM*,.
CC(C)CCn1c(/C=C/c2ccccc2)nc2ccccc21,.,.,-9%,?,10µM*,?
O=[N+]([O-])c1ccc(N=Nc2ccc(O)c3ccccc23)cc1,-5,-5%,?,?,13µM*,?
CCC(C(=O)O)c1ccc(N2Cc3ccccc3C2=O)cc1 (stereo not given),.,.,34%,.,.,i
COc1cc(OC)cc(C(=O)Nc2ccc3nc4c(c(Nc5ccc(OC)c(OC)c5)c3c2)CCCC4)c1,.,.,20µM*,13µM*,16µM*,28µM*
CSc1nc(SCC(=O)NC(c2ccccc2)c2ccccc2)c2c3c(sc2n1)CN(C)CC3,20,4%,20µM*,-7%,-36%,28µM*
